Measured values: PubChem BioAssay AID2620 (National Center for Advancing Translational Sciences (NCATS), 2010)
Records with an inconclusive call do not appear. Active and inactive are the calls of the source. The call rests on the fitted dose curve; in most records, active means well fitted curve in the direction sought with a large enough effect; inconclusive means small, poorly fitted or top-dose-only effect, or another doubt; inactive means no such curve, though single readings can be large or run the other way.

biological target: Pyruvate kinase PKM (Homo sapiens) (UniProt P14618); test: Secondary LDH Assay for Activators of Human Pyruvate Kinase M1 Isoform: for Probe SAR; conditions: purified hPK-M1, LDH-coupled NADH fluorescence kinetic; series mostly up to 58.2 µM
Sequence (P14618 whole entry, looked up, canonical isoform): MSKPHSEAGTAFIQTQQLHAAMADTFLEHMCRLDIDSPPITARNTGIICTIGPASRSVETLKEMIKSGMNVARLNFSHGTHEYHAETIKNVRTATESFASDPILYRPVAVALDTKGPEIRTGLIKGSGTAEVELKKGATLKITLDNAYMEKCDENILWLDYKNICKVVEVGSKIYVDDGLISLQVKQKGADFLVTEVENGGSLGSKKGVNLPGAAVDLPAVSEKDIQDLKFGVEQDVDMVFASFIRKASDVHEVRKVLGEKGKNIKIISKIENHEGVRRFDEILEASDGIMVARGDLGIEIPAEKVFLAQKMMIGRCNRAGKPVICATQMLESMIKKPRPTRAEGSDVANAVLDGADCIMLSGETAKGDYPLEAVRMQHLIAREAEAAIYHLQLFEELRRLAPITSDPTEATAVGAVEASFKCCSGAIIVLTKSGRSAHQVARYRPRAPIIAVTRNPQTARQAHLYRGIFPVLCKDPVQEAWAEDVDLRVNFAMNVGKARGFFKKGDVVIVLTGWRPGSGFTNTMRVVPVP
Text: NIH Chemical Genomics Center [NCGC]
Matthew G. Vander Heiden, M.D., Ph.D. [Harvard Medical School, 77 Avenue Louis Pasteur, Boston, MA 02115]
Human pyruvate kinase […] (hPK-M1)enzyme was supplied as a highly purified (>95% pure) preparation from Harvard Medical School and a secondary assay was used to evaluate compounds. This assay couples the formation of pyruvate from […] using lactate dehydrogenase (LDH) and NADH. The depletion of NADH is followed in a fluorescent-based kinetic assay that follows the formation of pyruvate to lactate, as catalyzed LDH. Pyruvate kinase substrates, PEP and ADP, were present in the assay at 0.1 mM and 4 mM respectively. In this kinetic assay initial rates were determined by following the fluorescence of NADH depletion.
NCGC Assay Protocol Summary:
Three uL of substrate mix (final concentration, 50 mM Tris-Cl pH 8.0, 200 mM KCl, 15 mM MgCl2, 0.1 mM PEP, 4.0 mM ADP, and 0.2 mM NADH) was dispensed into black-solid 1536 well plates. 23 nL of compounds were delivered by a pin tool and 1 uL of enzyme mix (final concentrations, 10 nM hPK-M1 and 1 uM of LDH) was added. Plates were immediately placed in ViewLux (Perkin Elmer) and NADH fluorescence was determined at 30 second exposure intervals for between 3 and 6 minutes. Data were normalized to the uninhibited controls.

outcome, inactive:
COc1ccc(NS(=O)(=O)c2ccc3c(c2)CCC(=O)N3)cc1
O=C1CCc2cc(S(=O)(=O)Nc3cc(F)cc(Cl)c3)c(F)cc2N1
O=C1NS(=O)(=O)c2ccccc21
COc1cc(F)c(S(=O)(=O)N2CCCN(S(=O)(=O)c3cccc(N)c3)CC2)c(F)c1
Cc1ccc(NS(=O)(=O)c2cc3c(cc2Cl)NC(=O)C3)cc1C
Cc1ccc(NS(=O)(=O)c2cc3c(cc2Br)NC(=O)CO3)cc1C
CC(=O)N1c2ccc(S(=O)(=O)Nc3ccc(C)c(C)c3)cc2CC1C (stereo not given)
Cc1ccc(Nc2c(-c3ccc(C)o3)nc3cccc(C)n23)cc1
COc1cccc(Cn2ncc3c4sc(SC)cc4n(C)c3c2=O)c1
O=C1c2ccccc2C(=O)N1Cc1ccncc1
Cc1ccc(NS(=O)(=O)c2ccc3c(c2)CCC(=O)N3)cc1C
Cc1ccc(NS(=O)(=O)c2cc3c(cc2F)NC(=O)CC3)cc1C
Cc1ccc(NS(=O)(=O)c2cccc(C(=O)O)c2)cc1C
Cc1ccc(NS(=O)(=O)c2ccc(-c3ccccc3)cc2)cc1C
Cc1cc(C)n2c(Nc3ccccc3)c(-c3ccc(C)o3)nc2n1
Cc1ccc(NS(=O)(=O)c2ccc3c(c2)CC(=O)N3C)cc1C
Cc1ccc(NS(=O)(=O)c2ccc3c(c2)CCC(=O)N3)cc1F
COc1cccc(N2C(=O)c3ccccc3C2=O)n1
O=C1c2ccccc2C(=O)N1c1ccncc1
COc1ccccc1NS(=O)(=O)c1ccc2c(c1)CCC(=O)N2
O=C1c2ccccc2C(=O)N1c1ccc2ncccc2c1
Cc1ccn2c(NC3CCCCC3)c(-c3ccc(C)o3)nc2c1
Cc1ccccc1Nc1c(-c2ccc(Cl)s2)nc2ccccn12
O=C1c2ccccc2C(=O)N1c1ccc(Cl)cc1
O=C1c2ccccc2C(=O)N1c1ccccn1
O=C1c2ccccc2C(=O)N1c1ccc2ccccc2n1
Cc1ccc(NS(=O)(=O)c2cc3c(cc2Cl)CCC(=O)N3)cc1C
Cc1ccc(NS(=O)(=O)c2ccc(N3CCCC3=O)cc2)cc1C
Cc1ccc(NS(=O)(=O)c2cc3c(cc2Cl)CCC(=O)N3)cc1Cl
Cc1ccc(NS(=O)(=O)c2ccc3c(c2)NC(=O)CO3)cc1C
CC(=O)Nc1cccc(S(=O)(=O)Nc2ccc(C)c(C)c2)c1
CC(C)Nc1cccc(S(=O)(=O)N2CCCN(S(=O)(=O)c3ccc4c(c3)OCCO4)CC2)c1
Cc1ccc(NS(=O)(=O)c2cc3c(cc2N2CCCCC2)NC(=O)CC3)cc1C
Cc1ccc(NS(=O)(=O)c2cc3c(cc2C)NC(=O)CO3)cc1C
COc1cccc(NS(=O)(=O)c2ccc3c(c2)CCC(=O)N3)c1
Cc1ccc(NS(=O)(=O)c2cc3c(cc2Cl)NC(=O)CO3)cc1C
Cc1c(Cl)cccc1NS(=O)(=O)c1cc2c(cc1F)NC(=O)CC2
O=C1c2ccccc2C(=O)N1c1cncc2ccccc12
Cc1ccc(NS(=O)(=O)c2ccc3c(c2)n(C)c(=O)n3C)cc1C
CN(C)c1cccc(S(=O)(=O)N2CCCN(S(=O)(=O)c3ccc4c(c3)OCCO4)CC2)c1
